Data on 13 compounds can be found in PubChem BioAssay.

A number with no mark means an inactive call. The list shows a part of the results. Activity calls are given as the source filed them.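 How the source made its calls, unless noted: active means average inhibition above a cutoff equal to the mean inhibition of all tested compounds plus one SD (cut at about 70% in these data); inactive means the rest.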

Receptor-interacting serine/threonine-protein kinase 2 (Homo sapiens), sequence (O43353 whole entry, looked up): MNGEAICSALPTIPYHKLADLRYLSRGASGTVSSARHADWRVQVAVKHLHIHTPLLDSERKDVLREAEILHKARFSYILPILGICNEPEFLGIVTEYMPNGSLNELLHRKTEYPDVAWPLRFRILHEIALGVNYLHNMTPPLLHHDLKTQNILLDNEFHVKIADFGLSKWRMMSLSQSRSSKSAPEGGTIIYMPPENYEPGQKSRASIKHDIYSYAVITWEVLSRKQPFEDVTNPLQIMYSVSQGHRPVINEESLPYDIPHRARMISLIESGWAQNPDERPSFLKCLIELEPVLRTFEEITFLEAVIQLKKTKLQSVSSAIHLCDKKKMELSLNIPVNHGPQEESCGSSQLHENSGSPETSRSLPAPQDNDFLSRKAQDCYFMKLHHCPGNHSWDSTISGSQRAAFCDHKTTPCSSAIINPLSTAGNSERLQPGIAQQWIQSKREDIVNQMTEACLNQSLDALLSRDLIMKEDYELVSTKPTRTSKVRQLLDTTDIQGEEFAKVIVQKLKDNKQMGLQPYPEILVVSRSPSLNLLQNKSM
Nuclear receptor coactivator 3 (Homo sapiens), sequence (Q9Y6Q9 whole entry, looked up, the tested form may be a part): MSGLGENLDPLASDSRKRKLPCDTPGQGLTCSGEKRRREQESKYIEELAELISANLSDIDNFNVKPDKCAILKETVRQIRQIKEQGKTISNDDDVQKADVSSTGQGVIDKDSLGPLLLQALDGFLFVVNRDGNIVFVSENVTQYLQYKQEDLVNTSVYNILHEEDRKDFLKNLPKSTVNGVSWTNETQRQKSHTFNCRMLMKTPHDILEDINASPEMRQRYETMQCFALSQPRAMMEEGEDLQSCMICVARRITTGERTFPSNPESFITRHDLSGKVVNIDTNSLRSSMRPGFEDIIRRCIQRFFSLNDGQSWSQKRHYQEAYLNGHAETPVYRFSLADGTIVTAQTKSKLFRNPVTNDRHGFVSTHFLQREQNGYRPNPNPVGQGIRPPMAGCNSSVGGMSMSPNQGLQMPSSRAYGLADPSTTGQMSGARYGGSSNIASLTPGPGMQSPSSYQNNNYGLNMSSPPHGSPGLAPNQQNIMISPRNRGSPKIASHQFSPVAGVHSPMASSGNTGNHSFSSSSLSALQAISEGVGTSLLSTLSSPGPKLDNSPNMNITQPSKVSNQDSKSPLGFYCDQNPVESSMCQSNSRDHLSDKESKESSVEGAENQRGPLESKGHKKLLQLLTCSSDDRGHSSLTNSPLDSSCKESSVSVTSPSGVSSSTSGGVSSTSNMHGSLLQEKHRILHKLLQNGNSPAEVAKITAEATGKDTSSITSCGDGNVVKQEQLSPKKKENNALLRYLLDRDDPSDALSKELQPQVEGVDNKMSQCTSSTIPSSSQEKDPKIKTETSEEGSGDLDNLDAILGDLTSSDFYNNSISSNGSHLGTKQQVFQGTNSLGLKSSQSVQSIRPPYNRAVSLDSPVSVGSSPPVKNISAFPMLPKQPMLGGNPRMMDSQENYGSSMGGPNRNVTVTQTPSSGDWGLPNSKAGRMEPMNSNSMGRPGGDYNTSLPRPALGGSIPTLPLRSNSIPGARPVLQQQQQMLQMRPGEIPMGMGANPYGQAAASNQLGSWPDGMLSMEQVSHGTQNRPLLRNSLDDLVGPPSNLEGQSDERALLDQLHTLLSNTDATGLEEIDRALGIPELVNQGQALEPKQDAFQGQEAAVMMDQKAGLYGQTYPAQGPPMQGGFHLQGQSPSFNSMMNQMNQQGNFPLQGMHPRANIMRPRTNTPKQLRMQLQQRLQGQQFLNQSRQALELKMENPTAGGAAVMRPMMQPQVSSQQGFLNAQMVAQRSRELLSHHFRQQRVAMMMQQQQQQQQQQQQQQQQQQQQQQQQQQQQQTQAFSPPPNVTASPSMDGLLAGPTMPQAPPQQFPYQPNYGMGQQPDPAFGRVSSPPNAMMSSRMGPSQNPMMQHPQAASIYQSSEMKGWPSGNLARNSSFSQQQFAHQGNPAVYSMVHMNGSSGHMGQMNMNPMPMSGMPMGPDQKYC
Nuclear receptor coactivator 1 (Homo sapiens), sequence (Q15788 whole entry, looked up, the tested form may be a part): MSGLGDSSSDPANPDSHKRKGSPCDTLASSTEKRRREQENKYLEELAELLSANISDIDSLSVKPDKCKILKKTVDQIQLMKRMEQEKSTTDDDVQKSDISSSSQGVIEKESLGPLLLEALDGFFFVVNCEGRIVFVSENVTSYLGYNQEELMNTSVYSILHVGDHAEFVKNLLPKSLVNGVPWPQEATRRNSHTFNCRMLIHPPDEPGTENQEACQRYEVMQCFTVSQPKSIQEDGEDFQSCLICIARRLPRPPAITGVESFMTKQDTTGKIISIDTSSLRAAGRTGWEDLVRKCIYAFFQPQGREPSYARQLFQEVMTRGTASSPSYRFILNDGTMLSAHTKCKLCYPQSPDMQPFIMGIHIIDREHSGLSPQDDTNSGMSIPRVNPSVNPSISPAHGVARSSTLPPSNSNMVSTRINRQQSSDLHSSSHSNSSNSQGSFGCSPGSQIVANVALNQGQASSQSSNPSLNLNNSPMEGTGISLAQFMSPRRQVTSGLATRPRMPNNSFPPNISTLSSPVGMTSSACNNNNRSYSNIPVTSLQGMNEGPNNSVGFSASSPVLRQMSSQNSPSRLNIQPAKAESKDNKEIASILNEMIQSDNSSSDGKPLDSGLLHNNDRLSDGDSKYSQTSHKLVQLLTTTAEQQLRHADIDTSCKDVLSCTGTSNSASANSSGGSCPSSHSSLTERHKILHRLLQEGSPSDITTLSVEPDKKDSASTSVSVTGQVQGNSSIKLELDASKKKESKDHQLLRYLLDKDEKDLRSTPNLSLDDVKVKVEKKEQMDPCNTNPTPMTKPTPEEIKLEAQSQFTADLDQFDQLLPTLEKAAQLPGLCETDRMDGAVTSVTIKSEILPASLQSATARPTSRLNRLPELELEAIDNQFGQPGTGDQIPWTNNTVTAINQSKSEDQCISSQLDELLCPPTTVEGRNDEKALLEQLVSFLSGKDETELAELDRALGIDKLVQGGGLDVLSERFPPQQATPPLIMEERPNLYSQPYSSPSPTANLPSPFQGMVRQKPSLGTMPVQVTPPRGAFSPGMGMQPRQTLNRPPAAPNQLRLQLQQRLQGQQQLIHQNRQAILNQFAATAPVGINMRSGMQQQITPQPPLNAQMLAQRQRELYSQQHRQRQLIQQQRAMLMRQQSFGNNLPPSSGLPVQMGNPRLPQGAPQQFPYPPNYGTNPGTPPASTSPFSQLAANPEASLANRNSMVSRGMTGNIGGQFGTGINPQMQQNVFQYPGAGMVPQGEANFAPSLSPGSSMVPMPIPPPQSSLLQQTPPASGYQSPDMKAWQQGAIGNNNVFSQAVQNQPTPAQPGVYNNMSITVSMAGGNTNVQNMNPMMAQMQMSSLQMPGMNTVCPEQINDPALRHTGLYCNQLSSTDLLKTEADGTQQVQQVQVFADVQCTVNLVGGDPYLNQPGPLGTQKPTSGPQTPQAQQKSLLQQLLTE
Photoreceptor-specific nuclear receptor (Homo sapiens), sequence (Q9Y5X4 whole entry, looked up): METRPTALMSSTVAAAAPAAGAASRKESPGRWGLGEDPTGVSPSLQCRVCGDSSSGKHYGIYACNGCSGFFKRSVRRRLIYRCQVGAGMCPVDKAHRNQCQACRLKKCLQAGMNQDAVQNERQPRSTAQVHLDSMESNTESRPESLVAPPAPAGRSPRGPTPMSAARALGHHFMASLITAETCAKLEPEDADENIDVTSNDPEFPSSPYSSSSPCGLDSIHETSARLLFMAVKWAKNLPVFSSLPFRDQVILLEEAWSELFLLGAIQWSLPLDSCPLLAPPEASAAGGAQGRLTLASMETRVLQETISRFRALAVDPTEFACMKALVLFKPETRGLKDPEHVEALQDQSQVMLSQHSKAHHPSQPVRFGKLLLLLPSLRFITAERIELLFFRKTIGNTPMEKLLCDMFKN

The first experiment concerns the target Nuclear receptor coactivator 3 (Homo sapiens) (UniProt Q9Y6Q9). Kind of experiment: NCOA3 GAL4-fusion reporter inhibition – cell-based, luminescence, quadruplicate, confirmation (AID 588792;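 active means mean inhibition over 43.08%, the solvent-only control mean plus 3 SD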;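 further: 0% = DMSO treated cells and 100% = gossypol at 36 µM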). The following applies: HEK293 GAL4-SRC3 luciferase reporter, at 3.6 µM, stronger effect = higher value. On the technique in general: In a reporter assay the amount or activity of a reporter protein is the signal.
The term inhibition denotes the drop in the measured response relative to a control, in per cent. On to `CN(c1ccc2nc3ccccc3c(=O)n2n1)C1CCCCC1`, for which the inhibition is 59.8% (active).

For `CC1CC2=C(CC1/C=N/NC(N)=S)C(C)(C)CCC2` (configuration not stated), the inhibition is 50.9% (active).

Consider `C[C@@H]1C[C@@H]2O[C@H]2/C=C\C=C\C(=O)Cc2c(Cl)c(O)cc(O)c2C(=O)O1`, for which the inhibition is 62.2% (active).

The next experiment has as its system transactivating tegument protein VP16 (Human herpesvirus 1), Gal4-VP16 luciferase reporter. The experiment in a line: repression of VP16-driven luciferase reporter – cell-based, luminescence, high throughput, counter-screen for SRC3 inhibitor project (AID 588794; in the data active means inhibition above about 30%). The following applies: mammalian cells, at 3.6 µM, stronger effect = higher value.
Consider `CN(c1ccc2nc3ccccc3c(=O)n2n1)C1CCCCC1`, for which the inhibition was 48.9% (active).

For the compound `CC1CC2=C(CC1/C=N/NC(N)=S)C(C)(C)CCC2` (configuration not stated), the inhibition is 30.1% (active).

Turning to `C[C@@H]1C[C@@H]2O[C@H]2/C=C\C=C\C(=O)Cc2c(Cl)c(O)cc(O)c2C(=O)O1`, the inhibition was 74.4% (active).

The next experiment has as its target Nuclear receptor coactivator 1 (Homo sapiens) (UniProt Q15788). Kind of experiment: NCOA1 GAL4-fusion reporter inhibition – cell-based, luminescence, quadruplicate, confirmation (AID 588820;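 active means mean inhibition above 46.68%, the untreated control wells mean plus 3 SD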;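 further: 0% = DMSO wells and 100% = gossypol 36 µM treated wells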). The following applies: HEK293 GAL4-SRC1 luciferase reporter, at 3.6 µM, stronger effect = higher value.
As for `CN(c1ccc2nc3ccccc3c(=O)n2n1)C1CCCCC1`, the inhibition was -5.95%.

`CC1CC2=C(CC1/C=N/NC(N)=S)C(C)(C)CCC2` (configuration not stated): the inhibition is 32.9%.

Consider `C[C@@H]1C[C@@H]2O[C@H]2/C=C\C=C\C(=O)Cc2c(Cl)c(O)cc(O)c2C(=O)O1`, for which the inhibition is -17.6%.

Test system in the next experiment: not listed separately
Kind of experiment: repression of VP16-driven luciferase reporter – cell-based, luminescence, high throughput, counter-screen for SRC1 inhibitor project (AID 588824; in the data active means inhibition above about 25%). The following applies: cell-based VP16 transactivation luciferase luminescence; at 3.6 µM; stronger effect = higher value.
Regarding `CN(c1ccc2nc3ccccc3c(=O)n2n1)C1CCCCC1`, the inhibition was 23.2%.

Take `CC1CC2=C(CC1/C=N/NC(N)=S)C(C)(C)CCC2` (configuration not stated): the inhibition is 33.7% (active).

As to `C[C@@H]1C[C@@H]2O[C@H]2/C=C\C=C\C(=O)Cc2c(Cl)c(O)cc(O)c2C(=O)O1`, the inhibition is 72% (active).

A further experiment has as its target Receptor-interacting serine/threonine-protein kinase 2 (Homo sapiens) (UniProt O43353). Kind of experiment: inhibitors of RIPK2 association with NOD2 – fluorescence, CHO cells, BLA complementation, triplicate, confirmation (AID 624370;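 active means mean inhibition across replicates above a set limit taken from the earlier primary screen, cut at about 21% in these data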;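 further: 0% = DMSO-only wells and the high end = clavulanate BLA-blocked wells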). The following applies: CCF4 FRET, at 4.98 µM, stronger effect = higher value.
Turning to `O=C(/C=C/c1ccc(Cl)c([N+](=O)[O-])c1)c1ccc(O)cc1`, the inhibition is 31.7% (active).

On to `CC1CC(C)CN(S(=O)(=O)c2cccc(C(=O)N3C(=O)c4cccc(N)c4C3=O)c2)C1` (configuration not stated), for which the inhibition was 34.1% (active).

In the case of `O=C(Nc1ccccc1)c1nnsc1S(=O)(=O)c1ccc(Cl)cc1`, the inhibition was 65.2% (active).

`O=C1C=C(c2ccc(Cl)cc2)C(=O)N1Nc1ccccc1`: the inhibition is 90.3% (active).

Test system in a further experiment: not listed separately
Kind of experiment: BLA reporter readout interference – cell-based, CHO-K1 CMV-bla, CCF4 FRET, fluorescence, artefact control for NOD2-RIPK2 interaction inhibitor project, confirmation (AID 624371;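 active means mean inhibition above the low-control mean inhibition plus three low-control SD, cut at about 11% in these data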;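 further: 0% = DMSO only wells and 100% = clavulanate high control wells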). The following applies: CCF4 FRET ratio, counterscreen, at 4.98 µM, stronger effect = higher value. Background: A counterscreen serves to expose hits that act by an unwanted route or on another target.
Consider `O=C(/C=C/c1ccc(Cl)c([N+](=O)[O-])c1)c1ccc(O)cc1`, for which the inhibition was -1.48%.

For `CC1CC(C)CN(S(=O)(=O)c2cccc(C(=O)N3C(=O)c4cccc(N)c4C3=O)c2)C1` (configuration not stated), the inhibition was 33.2% (active).

Take `O=C(Nc1ccccc1)c1nnsc1S(=O)(=O)c1ccc(Cl)cc1`: the inhibition was 10.3%.

On to `O=C1C=C(c2ccc(Cl)cc2)C(=O)N1Nc1ccccc1`, for which the inhibition was 14.8% (active).

Another experiment addresses Photoreceptor-specific nuclear receptor (Homo sapiens) (UniProt Q9Y5X4). Kind of experiment: retest of NR2E3-NCOR disrupting agonists – cell-based, luminescence, CHO-S two-hybrid, confirmation (AID 624378).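 Further: 0% = DMSO in NR2E3 cells and 100% = DMSO in cells lacking NR2E3.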 The following applies: CHO-S mammalian two-hybrid NR2E3-NCOR, luciferase luminescence; at 3.98 µM; stronger effect = higher value.
`CN(c1ccc2nc3ccccc3c(=O)n2n1)C1CCCCC1`: the inhibition was 43.9%.

As for `CCNC(=O)CCc1nc(-c2ccc(C(C)(C)C)cc2)no1`, the inhibition is 73.5% (active).

Take `COc1cc(NC(=O)c2ccccc2NS(=O)(=O)c2ccc(Cl)s2)cc(OC)c1`: the inhibition was 99.6% (active).

For `COc1cccc(/C=N/Nc2ncc(C(F)(F)F)cc2Cl)c1O`, the inhibition was 83% (active).

Regarding `Cn1nccc1C(=O)NC1CCCc2c1cnn2-c1ccc(F)cc1F` (configuration not stated), the inhibition was 96.4% (active).

As for `COc1ccc(C(=O)Nc2ccccc2C(=O)N/N=C/c2ccc(O)c(OC)c2)cc1`, the inhibition is 42.1%.

Test system in the next experiment: not listed separately
Kind of experiment: nonselective effects on VP16 transactivation – cell-based, luminescence, CHO-S, high throughput, counter-screen for NR2E3 agonist project, confirmation (AID 624379;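 active means mean inhibition above a cutoff equal to the average over all tested compounds plus one standard deviation, cut at about 70% in these data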;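 further: luciferase from a UAS reporter driven by GAL4-VP16 transactivation; 0% = DMSO with VP16-transfected cells and 100% = DMSO with cells lacking VP16; higher means less reporter light so more repression of VP16 activity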). The following applies: CHO-S GAL4-VP16 luciferase reporter, at 3.98 µM, stronger effect = higher value.
On to `CN(c1ccc2nc3ccccc3c(=O)n2n1)C1CCCCC1`, for which the inhibition is 10.8%.

In the case of `CCNC(=O)CCc1nc(-c2ccc(C(C)(C)C)cc2)no1`, the inhibition was 77.8% (active).

Consider `COc1cc(NC(=O)c2ccccc2NS(=O)(=O)c2ccc(Cl)s2)cc(OC)c1`, for which the inhibition is 90.3% (active).

For the compound `COc1cccc(/C=N/Nc2ncc(C(F)(F)F)cc2Cl)c1O`, the inhibition was 75.5% (active).

Regarding `Cn1nccc1C(=O)NC1CCCc2c1cnn2-c1ccc(F)cc1F` (configuration not stated), the inhibition was 86.3% (active).

Turning to `COc1ccc(C(=O)Nc2ccccc2C(=O)N/N=C/c2ccc(O)c(OC)c2)cc1`, the inhibition is -33%.

Test system in the next experiment: not listed separately
Kind of experiment: StAR promoter reporter inhibitors, counter-screen for LRH-1 inverse agonist project, cell-based, luminescence, high throughput (AID 651611; in the data active means inhibition above about 28%). The following applies: StAR promoter luciferase reporter counterscreen, at 3.6 µM, stronger effect = higher value.
Consider `CN(c1ccc2nc3ccccc3c(=O)n2n1)C1CCCCC1`, for which the inhibition was 59.8% (active).

On to `Cc1cccc(NC(=O)c2ccc([N+](=O)[O-])o2)c1`, for which the inhibition was 21.1%.

In the case of `C[C@@H]1C[C@@H]2O[C@H]2/C=C\C=C\C(=O)Cc2c(Cl)c(O)cc(O)c2C(=O)O1`, the inhibition is 55.7% (active).

Regarding `Cn1nccc1C(=O)NC1CCCc2c1cnn2-c1ccc(F)cc1F` (configuration not stated), the inhibition is 20.2%.

Turning to `COc1ccc(C(=O)Nc2ccccc2C(=O)N/N=C/c2ccc(O)c(OC)c2)cc1`, the inhibition is 19%.

A further experiment deals with Nuclear receptor subfamily 5 group A member 2 (Homo sapiens) (UniProt O00482). Kind of experiment: NR5A2 activity suppression in reporter cells – cell-based, luminescence, confirmation (AID 651613; in the data active means inhibition above about 42%;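 further: HEK293T cells co-transfected with LRH-1 and StAR promoter luciferase reporter; 0% = vehicle wells and 100% = parental cells lacking receptor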). The following applies: cell-based LRH-1 luciferase reporter, inverse agonism; at 3.6 µM; stronger effect = higher value.
Nuclear receptor subfamily 5 group A member 2 (Homo sapiens), sequence (O00482 whole entry, looked up): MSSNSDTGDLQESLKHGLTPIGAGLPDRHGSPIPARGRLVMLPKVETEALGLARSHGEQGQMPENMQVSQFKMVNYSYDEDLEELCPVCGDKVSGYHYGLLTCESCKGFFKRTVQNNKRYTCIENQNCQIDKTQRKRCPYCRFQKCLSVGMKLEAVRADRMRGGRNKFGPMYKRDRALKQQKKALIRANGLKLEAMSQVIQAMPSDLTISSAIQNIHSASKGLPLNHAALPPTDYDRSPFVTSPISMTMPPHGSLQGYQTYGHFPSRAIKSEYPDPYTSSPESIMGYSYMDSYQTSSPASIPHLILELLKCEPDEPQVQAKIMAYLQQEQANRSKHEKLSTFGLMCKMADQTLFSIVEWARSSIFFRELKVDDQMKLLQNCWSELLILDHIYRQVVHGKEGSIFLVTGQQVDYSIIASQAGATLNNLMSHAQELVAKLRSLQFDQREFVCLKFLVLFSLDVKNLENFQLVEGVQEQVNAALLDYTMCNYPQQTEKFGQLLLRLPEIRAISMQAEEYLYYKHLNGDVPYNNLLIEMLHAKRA
In the case of `CN(c1ccc2nc3ccccc3c(=O)n2n1)C1CCCCC1`, the inhibition was 14.8%.

As for `Cc1cccc(NC(=O)c2ccc([N+](=O)[O-])o2)c1`, the inhibition is 58.8% (active).

Take `C[C@@H]1C[C@@H]2O[C@H]2/C=C\C=C\C(=O)Cc2c(Cl)c(O)cc(O)c2C(=O)O1`: the inhibition is 68.5% (active).

As to `Cn1nccc1C(=O)NC1CCCc2c1cnn2-c1ccc(F)cc1F` (configuration not stated), the inhibition was 62.8% (active).

Turning to `COc1ccc(C(=O)Nc2ccccc2C(=O)N/N=C/c2ccc(O)c(OC)c2)cc1`, the inhibition was -69.7%.

For a further experiment, the target named is Steroidogenic factor 1 (Homo sapiens) (UniProt Q13285). The experiment in a line: inverse agonism at SF1 nuclear receptor – cell-based, luminescence, high throughput, counter-screen for LRH-1 inverse agonist project (AID 651614; in the data active means inhibition above about 44%;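 further: cells cotransfected with StAR promoter reporter and SF1 expression vector; 0% = vehicle on cells with receptor and 100% = vehicle on cells lacking receptor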). The following applies: cell-based SF1 luciferase reporter, at 3.6 µM, stronger effect = higher value.
Steroidogenic factor 1 (Homo sapiens), sequence (Q13285 whole entry, looked up): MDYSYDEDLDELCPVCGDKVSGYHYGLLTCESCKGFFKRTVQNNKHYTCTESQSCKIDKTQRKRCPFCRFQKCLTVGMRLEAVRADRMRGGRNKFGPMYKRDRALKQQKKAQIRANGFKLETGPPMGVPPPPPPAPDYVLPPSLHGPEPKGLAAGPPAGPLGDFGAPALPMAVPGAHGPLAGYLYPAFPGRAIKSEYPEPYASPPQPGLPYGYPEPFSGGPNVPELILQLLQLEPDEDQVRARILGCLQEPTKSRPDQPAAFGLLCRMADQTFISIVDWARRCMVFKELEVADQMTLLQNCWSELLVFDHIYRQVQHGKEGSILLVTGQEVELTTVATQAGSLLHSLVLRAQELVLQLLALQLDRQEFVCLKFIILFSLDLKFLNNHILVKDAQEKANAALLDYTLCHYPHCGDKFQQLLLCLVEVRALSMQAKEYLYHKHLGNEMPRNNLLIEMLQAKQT
Regarding `CN(c1ccc2nc3ccccc3c(=O)n2n1)C1CCCCC1`, the inhibition was 57.6% (active).

For `Cc1cccc(NC(=O)c2ccc([N+](=O)[O-])o2)c1`, the inhibition was 57% (active).

As for `C[C@@H]1C[C@@H]2O[C@H]2/C=C\C=C\C(=O)Cc2c(Cl)c(O)cc(O)c2C(=O)O1`, the inhibition is 56.9% (active).

With `Cn1nccc1C(=O)NC1CCCc2c1cnn2-c1ccc(F)cc1F` (configuration not stated), the inhibition was 67.1% (active).

`COc1ccc(C(=O)Nc2ccccc2C(=O)N/N=C/c2ccc(O)c(OC)c2)cc1`: the inhibition was 11.7%.
